Laboratory results reported in paper PMC8384837, “Expanding the binding specificity for RNA recognition by a PUF domain”.

How the values were obtained:
Assay in all cases: yeast three-hybrid, YBZ-1, SC-Leu-His + 0.5 mM 3-AT, 4 days
Conditions in all cases: tags: N-Gal4 AD-HA kept; label: inside an RPR1-promoter hybrid RNA with tandem MS2 sites; ssRNA
PUM1 PUF domain R5-RSM = PUM1 PUF domain R5-RSM (Homo sapiens, UniProt Q14671 828-1176, C1007R;R1008S;Q1011M)
In short: (§1)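 A centromeric plasmid in strain YBZ-1 co-expressed Pumilio-1 PUF domain libraries, randomized at the three base-contacting residues of each repeat, with matching RNA elements; the strain carries a LexA–MS2 coat fusion and a HIS3 reporter. After four days on SC-Leu (input) or SC-Leu-His + 0.5 mM 3-AT (selection), the repeat regions were PCR-amplified and Illumina-sequenced. The interaction score is the log change in variant frequency from input to selection, using log2 and a pseudocount of 1 where absent.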

PUM1 PUF domain R5-QIR = PUM1 PUF domain R5-QIR (Homo sapiens, UniProt Q14671 828-1176, C1007Q;R1008I;Q1011R)
Chain of PUM1 PUF domain R5-QIR (Q14671 828-1176 C1007Q/R1008I/Q1011R): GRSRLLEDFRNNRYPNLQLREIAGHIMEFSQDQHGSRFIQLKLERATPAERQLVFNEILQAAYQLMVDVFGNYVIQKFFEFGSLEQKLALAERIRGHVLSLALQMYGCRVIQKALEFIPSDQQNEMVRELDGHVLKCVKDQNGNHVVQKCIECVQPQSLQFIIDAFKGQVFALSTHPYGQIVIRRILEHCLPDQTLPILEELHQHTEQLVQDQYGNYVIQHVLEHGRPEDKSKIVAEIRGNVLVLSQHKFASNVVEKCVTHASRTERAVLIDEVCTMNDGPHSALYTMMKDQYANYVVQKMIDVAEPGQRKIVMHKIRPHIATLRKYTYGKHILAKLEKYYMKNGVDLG
In short: as §1

PUM1 PUF domain R5-RTL = PUM1 PUF domain R5-RTL (Homo sapiens, UniProt Q14671 828-1176, C1007R;R1008T;Q1011L)
Chain of PUM1 PUF domain R5-RTL (Q14671 828-1176 C1007R/R1008T/Q1011L): as the sequence (Q14671 828-1176 C1007Q/R1008I/Q1011R) above, with Q180R, I181T, R184L counted along it
In short: as §1

PUM1 PUF domain R5-KSK = PUM1 PUF domain R5-KSK (Homo sapiens, UniProt Q14671 828-1176, C1007K;R1008S;Q1011K)
In short: as §1

PUM1 PUF domain R8-HWK = PUM1 PUF domain R8-HWK (Homo sapiens, UniProt Q14671 828-1176, N1122H;Y1123W;Q1126K)
Chain of PUM1 PUF domain R8-HWK (Q14671 828-1176 N1122H/Y1123W/Q1126K): as the sequence (Q14671 828-1176 C1007Q/R1008I/Q1011R) above, with Q180C, I181R, R184Q, N295H, Y296W, Q299K counted along it
In short: as §1

PUM1 PUF domain R7-KFR = PUM1 PUF domain R7-KFR (Homo sapiens, UniProt Q14671 828-1176, S1079K;N1080F;E1083R)
In short: as §1

PUM1 PUF domain R1-KNR = PUM1 PUF domain R1-KNR (Homo sapiens, UniProt Q14671 828-1176, S863K;R864N;Q867R)
In short: as §1

PUM1 PUF domain R6-TWA = target: T1, PUM1 PUF domain R6-TWA (Homo sapiens, UniProt Q14671 828-1176, N1043T;Y1044W;Q1047A)
T1 sequence: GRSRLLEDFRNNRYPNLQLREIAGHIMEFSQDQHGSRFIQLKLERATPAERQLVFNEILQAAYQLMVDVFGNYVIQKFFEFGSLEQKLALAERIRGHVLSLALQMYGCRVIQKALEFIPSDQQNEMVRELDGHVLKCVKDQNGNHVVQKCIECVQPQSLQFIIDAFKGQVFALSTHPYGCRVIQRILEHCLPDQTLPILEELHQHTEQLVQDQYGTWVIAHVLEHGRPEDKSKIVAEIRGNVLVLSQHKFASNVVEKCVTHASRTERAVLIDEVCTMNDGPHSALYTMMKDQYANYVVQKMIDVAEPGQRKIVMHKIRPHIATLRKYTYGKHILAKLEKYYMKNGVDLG
In short: as §1

PUM1 PUF domain R1-TFR = PUM1 PUF domain R1-TFR (Homo sapiens, UniProt Q14671 828-1176, S863T;R864F;Q867R)
Chain of PUM1 PUF domain R1-TFR (Q14671 828-1176 S863T/R864F/Q867R): as the sequence (Q14671 828-1176 C1007Q/R1008I/Q1011R) above, with S36T, R37F, Q40R, Q180C, I181R, R184Q counted along it
In short: as §1

PUM1 PUF domain R1-CIR = PUM1 PUF domain R1-CIR (Homo sapiens, UniProt Q14671 828-1176, S863C;R864I;Q867R)
Chain of PUM1 PUF domain R1-CIR (Q14671 828-1176 S863C/R864I/Q867R): as the sequence (Q14671 828-1176 C1007Q/R1008I/Q1011R) above, with S36C, R37I, Q40R, Q180C, I181R, R184Q counted along it
In short: as §1

PUM1 PUF domain R1-KRQ = PUM1 PUF domain R1-KRQ (Homo sapiens, UniProt Q14671 828-1176, S863K)
Chain of PUM1 PUF domain R1-KRQ (Q14671 828-1176 S863K): as the sequence (Q14671 828-1176 C1007Q/R1008I/Q1011R) above, with S36K, Q180C, I181R, R184Q counted along it
In short: as §1

PUM1 PUF domain R3-RIR = PUM1 PUF domain R3-RIR (Homo sapiens, UniProt Q14671 828-1176, C935R;R936I;Q939R)
Chain of PUM1 PUF domain R3-RIR (Q14671 828-1176 C935R/R936I/Q939R): as the sequence (Q14671 828-1176 C1007Q/R1008I/Q1011R) above, with C108R, R109I, Q112R, Q180C, I181R, R184Q counted along it
In short: as §1

PUM1 PUF domain R3-GRG = PUM1 PUF domain R3-GRG (Homo sapiens, UniProt Q14671 828-1176, C935G;Q939G)
In short: as §1

PUM1 PUF domain R3-LFL = PUM1 PUF domain R3-LFL (Homo sapiens, UniProt Q14671 828-1176, C935L;R936F;Q939L)
In short: as §1

PUM1 PUF domain R3-MRG = PUM1 PUF domain R3-MRG (Homo sapiens, UniProt Q14671 828-1176, C935M;Q939G)
In short: as §1

PUM1 PUF domain R3-GWL = PUM1 PUF domain R3-GWL (Homo sapiens, UniProt Q14671 828-1176, C935G;R936W;Q939L)
In short: as §1

PUM1 PUF domain R8-PFV = PUM1 PUF domain R8-PFV (Homo sapiens, UniProt Q14671 828-1176, N1122P;Y1123F;Q1126V)
Chain of PUM1 PUF domain R8-PFV (Q14671 828-1176 N1122P/Y1123F/Q1126V): as the sequence (Q14671 828-1176 C1007Q/R1008I/Q1011R) above, with Q180C, I181R, R184Q, N295P, Y296F, Q299V counted along it
In short: as §1

PUM1 PUF domain R8-KKA = PUM1 PUF domain R8-KKA (Homo sapiens, UniProt Q14671 828-1176, N1122K;Y1123K;Q1126A)
In short: as §1

PUM1 PUF domain R7-GRV = PUM1 PUF domain R7-GRV (Homo sapiens, UniProt Q14671 828-1176, S1079G;N1080R;E1083V)
Chain of PUM1 PUF domain R7-GRV (Q14671 828-1176 S1079G/N1080R/E1083V): as the sequence (Q14671 828-1176 C1007Q/R1008I/Q1011R) above, with Q180C, I181R, R184Q, S252G, N253R, E256V counted along it
In short: as §1

PUM1 PUF domain R7-QND = PUM1 PUF domain R7-QND (Homo sapiens, UniProt Q14671 828-1176, S1079Q;E1083D)
Chain of PUM1 PUF domain R7-QND (Q14671 828-1176 S1079Q/E1083D): as the sequence (Q14671 828-1176 C1007Q/R1008I/Q1011R) above, with Q180C, I181R, R184Q, S252Q, E256D counted along it
In short: as §1

Question: How did the binding signal (PUM1 PUF domain R5-RSM) turn out when “GGCUAGAACUAGUGGAUCCCCCGGCGCCCGGCGGCUCGAGCCCGGGUAAGUGUGAAUAGUCUGCAUGCCGCCGGGCGCCAUGCCUGCAGGUCGACUCUAGAAAACAUG” was run?
Answer: 0.3 log2 enrichment (interaction score)

Question: “GGCUAGAACUAGUGGAUCCCCCGGCGCCCGGCGGCUCGAGCCCGGGUAAGUGUCAAUAGUCUGCAUGCCGCCGGGCGCCAUGCCUGCAGGUCGACUCUAGAAAACAUG” was tested. Which binding signal (PUM1 PUF domain R5-QIR) did it give?
Answer: 3.55 log2 enrichment (interaction score)

Question: And the binding signal (PUM1 PUF domain R5-RTL)?
Answer: 2.38 log2 enrichment (interaction score)

Question: And the binding signal (PUM1 PUF domain R5-KSK)?
Answer: 3.19 log2 enrichment (interaction score)

Question: What about the binding signal (PUM1 PUF domain R5-RSM) of the same sequence?
Answer: 3.66 log2 enrichment (interaction score)

Question: Which binding signal (PUM1 PUF domain R8-HWK) does the source give for “GGCUAGAACUAGUGGAUCCCCCGGCGCCCGGCGGCUCGAGCCCGGGUAAGGGUAAAUAGUCUGCAUGCCGCCGGGCGCCAUGCCUGCAGGUCGACUCUAGAAAACAUG” here?
Answer: 2.46 log2 enrichment (interaction score)

Question: “GGCUAGAACUAGUGGAUCCCCCGGCGCCCGGCGGCUCGAGCCCGGGUAAGUCUAAAUAGUCUGCAUGCCGCCGGGCGCCAUGCCUGCAGGUCGACUCUAGAAAACAUG” was tested. Which binding signal (PUM1 PUF domain R7-KFR) did it give?
Answer: 5.33 log2 enrichment (interaction score)

Question: With “GGCUAGAACUAGUGGAUCCCCCGGCGCCCGGCGGCUCGAGCCCGGGUAAGUGUAAAUGGUCUGCAUGCCGCCGGGCGCCAUGCCUGCAGGUCGACUCUAGAAAACAUG” as the sequence, how does the binding signal (PUM1 PUF domain R1-KNR) read?
Answer: 3.86 log2 enrichment (interaction score)

Question: For “GGCUAGAACUAGUGGAUCCCCCGGCGCCCGGCGGCUCGAGCCCGGGUAAGUGUUAAUAGUCUGCAUGCCGCCGGGCGCCAUGCCUGCAGGUCGACUCUAGAAAACAUG”, which binding signal (PUM1 PUF domain R5-QIR) is on record?
Answer: 1.95 log2 enrichment (interaction score)

Question: How did the binding signal (PUM1 PUF domain R6-TWA) turn out when “GGCUAGAACUAGUGGAUCCCCCGGCGCCCGGCGGCUCGAGCCCGGGUAAGUGAAAAUAGUCUGCAUGCCGCCGGGCGCCAUGCCUGCAGGUCGACUCUAGAAAACAUG” was run?
Answer: 4.52 log2 enrichment (interaction score)

Question: How did the binding signal (PUM1 PUF domain R1-TFR) turn out when “GGCUAGAACUAGUGGAUCCCCCGGCGCCCGGCGGCUCGAGCCCGGGUAAGUGUAAAUCGUCUGCAUGCCGCCGGGCGCCAUGCCUGCAGGUCGACUCUAGAAAACAUG” was run?
Answer: 6.07 log2 enrichment (interaction score)

Question: What about the binding signal (PUM1 PUF domain R1-CIR) of the same sequence?
Answer: 4.43 log2 enrichment (interaction score)

Question: What about the binding signal (PUM1 PUF domain R1-KRQ) of the same sequence?
Answer: 5.97 log2 enrichment (interaction score)

Question: How did the binding signal (PUM1 PUF domain R3-RIR) turn out when “GGCUAGAACUAGUGGAUCCCCCGGCGCCCGGCGGCUCGAGCCCGGGUAAGUGUAAGUAGUCUGCAUGCCGCCGGGCGCCAUGCCUGCAGGUCGACUCUAGAAAACAUG” was run?
Answer: 5.02 log2 enrichment (interaction score)

Question: And the binding signal (PUM1 PUF domain R3-GRG)?
Answer: 0.98 log2 enrichment (interaction score)

Question: And the binding signal (PUM1 PUF domain R3-LFL)?
Answer: 4.75 log2 enrichment (interaction score)

Question: What about the binding signal (PUM1 PUF domain R3-MRG) of the same sequence?
Answer: 5.6 log2 enrichment (interaction score)

Question: And the binding signal (PUM1 PUF domain R3-GWL)?
Answer: 1.08 log2 enrichment (interaction score)

Question: For “GGCUAGAACUAGUGGAUCCCCCGGCGCCCGGCGGCUCGAGCCCGGGUAAGCGUAAAUAGUCUGCAUGCCGCCGGGCGCCAUGCCUGCAGGUCGACUCUAGAAAACAUG”, which binding signal (PUM1 PUF domain R8-PFV) is on record?
Answer: 2.24 log2 enrichment (interaction score)

Question: And the binding signal (PUM1 PUF domain R8-HWK)?
Answer: 2.42 log2 enrichment (interaction score)

Question: What about the binding signal (PUM1 PUF domain R8-KKA) of the same sequence?
Answer: 2.4 log2 enrichment (interaction score)

Question: How did the binding signal (PUM1 PUF domain R1-CIR) turn out when “GGCUAGAACUAGUGGAUCCCCCGGCGCCCGGCGGCUCGAGCCCGGGUAAGUGUAAAUUGUCUGCAUGCCGCCGGGCGCCAUGCCUGCAGGUCGACUCUAGAAAACAUG” was run?
Answer: 0.87 log2 enrichment (interaction score)

Question: And the binding signal (PUM1 PUF domain R1-KNR)?
Answer: 6.76 log2 enrichment (interaction score)

Question: What does the source list for “GGCUAGAACUAGUGGAUCCCCCGGCGCCCGGCGGCUCGAGCCCGGGUAAGUUUAAAUAGUCUGCAUGCCGCCGGGCGCCAUGCCUGCAGGUCGACUCUAGAAAACAUG”?
Answer: binding signal (PUM1 PUF domain R7-GRV): 2.62 log2 enrichment (interaction score); binding signal (PUM1 PUF domain R7-KFR): 6.28 log2 enrichment (interaction score)

Question: Which results are given for “GGCUAGAACUAGUGGAUCCCCCGGCGCCCGGCGGCUCGAGCCCGGGUAAGUGUAAAUAGUCUGCAUGCCGCCGGGCGCCAUGCCUGCAGGUCGACUCUAGAAAACAUG”?
Answer: binding signal (PUM1 PUF domain R7-QND): 3.96 log2 enrichment (interaction score); binding signal (PUM1 PUF domain R8-PFV): 1.89 log2 enrichment (interaction score); binding signal (PUM1 PUF domain R8-HWK): 2.36 log2 enrichment (interaction score); binding signal (PUM1 PUF domain R3-GRG): 2.99 log2 enrichment (interaction score); binding signal (PUM1 PUF domain R5-RSM): 1.04 log2 enrichment (interaction score); binding signal (PUM1 PUF domain R3-LFL): 1.59 log2 enrichment (interaction score); binding signal (PUM1 PUF domain R3-MRG): 0.61 log2 enrichment (interaction score); binding signal (PUM1 PUF domain R3-GWL): 3.81 log2 enrichment (interaction score)

Question: Which results are given for “GGCUAGAACUAGUGGAUCCCCCGGCGCCCGGCGGCUCGAGCCCGGGUAAGUGUAAUUAGUCUGCAUGCCGCCGGGCGCCAUGCCUGCAGGUCGACUCUAGAAAACAUG”?
Answer: binding signal (PUM1 PUF domain R3-RIR): 4.33 log2 enrichment (interaction score); binding signal (PUM1 PUF domain R3-MRG): 2.8 log2 enrichment (interaction score); binding signal (PUM1 PUF domain R3-GWL): 3.82 log2 enrichment (interaction score)
